The supplement of paper PMC6555819

Legend:
Assay in all cases: PBM binding z-score (relative to random genomic background probes); higher = stronger binding; sequences stand for … in GC…GCGATTGACAGCGTAGAATGAAGG
[1] = system: RARb homodimer (NR concentration 270 nM)
In short: (§1)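 On custom Agilent 4×180K arrays, double-stranded probes with 34-nt variable regions carried direct-repeat seeds, single-nucleotide variants, half-site ablations or random human genomic background. Ligand-free nuclear receptor dimers were applied for 1 h, and binding was read with antibodies against each partner (one per run). Binding z-scores come from regression-normalized fluorescence, with the random background probes as reference.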

[2] = system: RARg:RXRa (NR concentration 270 nM, RXRa partner concentration 90 nM)
In short: as §1

[3] = system: RARg homodimer (NR concentration 270 nM)
In short: as §1

[4] = system: RXRa DBDmut IVT, anti-RXR (DBD mutation: RXRa K156A/R161A, NR concentration 90 nM)
In short: as §1

[5] = system: RXRa homodimer (NR concentration 180 nM)
In short: as §1

[6] = system: THRa:RXRa (NR concentration 90 nM, RXRa partner concentration 90 nM)
In short: as §1

[7] = system: THRa homodimer (NR concentration 90 nM)
In short: as §1

[8] = system: VDR:RXRa (NR concentration 270 nM, RXRa partner concentration 90 nM)
In short: as §1

[9] = system: VDR homodimer (NR concentration 270 nM)
In short: as §1

Row | Sequence | PBM binding z-score [1] | PBM binding z-score [2] | PBM binding z-score [3] | PBM binding z-score [4] | PBM binding z-score [5] | PBM binding z-score [6] | PBM binding z-score [7] | PBM binding z-score [8] | PBM binding z-score [9]
1 | ATCTCTAGGCAAAAGTTCAGTGAATCCCGAGGAT | 2.4 | 1.66 | 1.69 | 0.479 | 1.02 | 0.622 | -0.181 | 0.715 | 0.923
2 | ATCTCTAGGTAACCAAGTTCAGTAAATGCCGAAC | 1.71 | 0.886 | 0.809 | 1.13 | 0.802 | 1.67 | 1.07 | 4.07 | 2.48
3 | GCGACTGGGGGATCAGCAGGTTACCATAACTTAA | 0.909 | 0.837 | 0.34 | 0.58 | 1 | 1.67 | 0.806 | 0.855 | 0.0827
4 | CCGAGTAGGTTATGGCGCATTCAGGCAACGGTGA | 0.598 | 0.0806 | 0.1 | -0.0161 | 0.365 | 0.169 | 0.321 | -0.266 | -0.2
5 | CCTACTGGGCCAAAGGGCATTGATTCCAATGCTC | 1.16 | 1.06 | 0.727 | -0.785 | 0.895 | 0.159 | -0.934 | 0.0732 | -0.17
6 | AGTCAATGTTCAGGACGAGGTAACGTAAAGCACG | 0.0341 | 0.243 | 0.459 | -0.371 | 0.279 | 2.16 | 1.78 | 0.00608 | 0.209
7 | GCTAGCAGACCATTTGGGTCACTCAATGACGGGC | 1.42 | 0.72 | 0.826 | -0.303 | 0.514 | 1.38 | 0.434 | -0.0299 | -0.19
8 | ATCTCTAGGTAAAGTTCAGTGTAAGATCGATAGA | 2.72 | 2.02 | 2.42 | 1.71 | 1.19 | 1.65 | 0.624 | 2.12 | 2.46
9 | TGAATGGGGTTAAAGATCAGGGAACGTGGCGTCG | 1.49 | 3.19 | 1.53 | 1.95 | 6 | 2.88 | 1.23 | 3.29 | 1.58
10 | CGAACTAGGTCAAGAACAGTGAATCTCCGCACGC | 2.48 | 3.31 | 4 | 1.65 | 2.36 | 2.33 | 0.755 | 1.04 | 0.197
11 | ACAGACAGGGGAGTGAAGGTAACTCAGCTGGACG | 0.179 | -0.128 | 0.208 | -0.277 | 0.0403 | 0.674 | 0.101 | -0.347 | -0.467
12 | GCTTTTAGATCAAGGTTAAGAAAGACTAAGCTAA | 0.302 | 0.483 | 0.485 | 0.874 | 0.844 | 1.37 | 0.0946 | 0.374 | -0.0628
13 | CCTAGGAGGACAACAGGAGGTCAGAGCTGCCAGA | 3.64 | 3.49 | 3.47 | 0.503 | 2.25 | 2.82 | 1.1 | 2.09 | 1.4
14 | CGTCAAAGTTCAAAGTAACGTAACAGAAAGCAGC | 3.42 | 5.52 | 5.99 | 4.98 | 4.88 | 1.72 | -0.272 | 4.09 | 4.15
15 | GGAACGAGGGCATTCGAGTTGATAGAATGGCGAT | 0.53 | 1.01 | 1.5 | 2.88 | 0.761 | 3.35 | -0.605 | 3.62 | 3.02
16 | TCTAGTTGGTCAAAGGTCACACATTCGAAATGCG | 5.15 | 6.77 | 5.76 | 1.62 | 7.57 | 4 | 2.07 | 5.09 | 2.42
17 | CGTCAAAGTTCAACTAAGGTAATGTAAAGCACGC | 4.29 | 5.86 | 6.53 | 4.51 | 5.18 | 5.18 | 1.31 | 4.8 | 3.69
18 | CCTACTGAGCCATTCAGAGGTCATTGATCATATG | 4.08 | 3.93 | 2.95 | 1.66 | 4.41 | 3.21 | 1.58 | 3.96 | 3.71
19 | CCTGCTAGGTCATGATCAGCTAATCTACAGTATG | 2.57 | 3.89 | 4.57 | 1.65 | 2.85 | 2.75 | 0.661 | 1.41 | 0.00806
20 | CCTACTGCGCCAAAAAGGTCATTGATGCCGATAA | 4.48 | 4.82 | 4.32 | 1.65 | 5.56 | 3.04 | 1.34 | 4.94 | 3.24
21 | ATCGAAAGGTCGACGAGGTGAGTACACACCGTTT | 3.26 | 4.26 | 4.18 | 1.34 | 4.5 | 3.7 | 1.06 | 5.59 | 2.27
22 | AGTCAAAGTTCATCTAGATAACGTAAGATATGCT | 3.87 | 5.31 | 5.67 | 4.57 | 4.56 | 1.99 | -0.582 | 4.66 | 4.4
23 | CCAGACAGTTGAGAAGGTAACTCAGCCTCGATTA | 0.381 | 0.25 | 0.293 | 0.456 | 0.203 | 0.25 | 0.485 | 0.251 | 0.252
24 | CTACCAAGGTGAACAAGTTCGTTGATTACTATTC | 1.3 | 0.877 | 1.02 | 2.17 | 0.747 | 1.9 | 0.959 | 6.15 | 3.6
25 | ACTAGTTTGTCAGCTGAGGTCACACACAATTCGG | 3.94 | 3.85 | 3.7 | 1.98 | 4.13 | 4.42 | 5.24 | 4.34 | 3.53
26 | GCTAGCAGGCCATTTGGGTCTCTCAATGACGGGC | -0.614 | -0.279 | -0.301 | -0.264 | -0.294 | 0.0257 | -0.703 | -0.594 | -0.774
